In PubChem BioAssay AID651650 (Sanford-Burnham Center for Chemical Genomics, 2012):

Molecular target: Neuropilin-1 (Homo sapiens) (UniProt O14786)
Experiment: NRP-1 b1b2 CendR peptide binding inhibitors, dose response, biochemical, FP and AlphaScreen panel (AID 651650)
Details: NRP-1 b1b2 / RPARPAR peptide binding, FP or AlphaScreen; run 1, at 100 µM (top of the series)

Sequence of Neuropilin-1 (Homo sapiens) (O14786 whole entry, looked up): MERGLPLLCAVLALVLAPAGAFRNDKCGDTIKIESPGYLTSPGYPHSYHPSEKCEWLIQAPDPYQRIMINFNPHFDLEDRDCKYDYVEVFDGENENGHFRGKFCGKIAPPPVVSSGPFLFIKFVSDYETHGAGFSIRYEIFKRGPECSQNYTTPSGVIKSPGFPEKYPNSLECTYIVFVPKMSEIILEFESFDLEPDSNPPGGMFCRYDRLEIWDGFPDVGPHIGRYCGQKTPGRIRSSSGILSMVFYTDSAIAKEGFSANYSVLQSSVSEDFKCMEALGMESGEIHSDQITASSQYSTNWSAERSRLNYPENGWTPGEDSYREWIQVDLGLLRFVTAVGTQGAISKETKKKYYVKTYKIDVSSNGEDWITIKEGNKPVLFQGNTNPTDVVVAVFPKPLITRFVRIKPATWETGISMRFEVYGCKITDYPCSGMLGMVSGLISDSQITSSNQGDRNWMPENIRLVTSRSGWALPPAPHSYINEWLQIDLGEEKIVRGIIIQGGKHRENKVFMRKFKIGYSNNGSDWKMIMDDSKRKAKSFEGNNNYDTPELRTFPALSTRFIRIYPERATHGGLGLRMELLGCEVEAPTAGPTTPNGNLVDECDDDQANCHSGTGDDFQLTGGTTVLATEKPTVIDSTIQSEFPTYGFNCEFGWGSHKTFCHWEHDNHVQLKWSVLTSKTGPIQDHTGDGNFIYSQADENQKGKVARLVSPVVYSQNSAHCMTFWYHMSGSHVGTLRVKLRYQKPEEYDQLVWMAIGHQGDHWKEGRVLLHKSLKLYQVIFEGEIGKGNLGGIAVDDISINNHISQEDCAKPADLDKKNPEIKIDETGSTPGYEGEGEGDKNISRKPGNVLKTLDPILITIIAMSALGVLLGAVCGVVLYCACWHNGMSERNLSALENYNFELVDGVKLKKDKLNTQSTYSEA

SMILES: COC(=O)C1=C(c2cccc(C#N)c2)C[C@@H]2CC[C@H]1N2C(=O)NCCO
- inhibition: 39.7%

SMILES: O=C1C=CC(=O)C2C1C1(Cl)C(Cl)=C(Cl)C2(Cl)C1(Cl)Cl (centres undefined)
- inhibition: 44.9%

SMILES: Cc1ccc(Cn2nnnc2CN2CCC(n3nnc4ccccc43)CC2)cc1
- inhibition: 15.9%

SMILES: COC(=O)C1=C(c2ccc(F)cc2OCc2ccccc2)C[C@@H]2CC[C@H]1N2C(=O)NCCNC(C)=O
- inhibition: 95.9%

SMILES: CCC1C2Cc3ccc(O)cc3C1(CC)CCN2C (centres undefined)
- inhibition: 3.24%

SMILES: O=S(=O)(c1cc(Cl)cc(Cl)c1)N1Cc2cc(-c3ccccc3)ccc2-n2nncc2C1
- inhibition: 13.6%

SMILES: CCC(=NCCc1ccccc1)c1c(O)n(C2CCCCC2)c(=O)[nH]c1=O
- inhibition: 42.9%

SMILES: CC1(C)CN=C(Nc2ccc(F)c(Cl)c2)S1
- inhibition: 82.2%

SMILES: Cc1c(NP(=O)(C(C)(C)C)C(C)(C)C)c(=O)n(-c2ccccc2)n1C
- inhibition: 31.8%

SMILES: C=CCN1C(=O)C2(C(C(=O)OCC)=C(N)Oc3ccccc32)c2c1c1ccccc1oc2=O (centres undefined)
- inhibition: 4.11%

SMILES: CN1C[C@H](CO)C=C2c3cccc4[nH]cc(c34)C[C@H]21
- inhibition: 51.6%

SMILES: Cc1ccc(C(=O)C2CN3CCC2CC3)cc1 (centres undefined)
- inhibition: 26.3%

SMILES: CC(=O)OC1CC[C@]2(C#N)[C@H]3CC[C@]4(C)[C@H](C5C=CC(=O)O5)CCC4(O)C3CCC2(O)C1 (some centres undefined)
- inhibition: 58.3%

SMILES: Cc1ccc(C2(O)CCN3CCCCC32)cc1 (centres undefined)
- inhibition: -5.87%
